Values joined by “and” are separate entries in the source; they are usually repeats but may differ in a detail not shown here. Identical values can stand only once. Some structures have more than one record in an assay (separate samples or runs), and their calls can disagree. Active and inactive are the calls of the source. Unless noted, calls follow the shape of the dose curve; as a rule, active = well fitted curve in the direction sought with a large enough effect in the repeat runs; inconclusive = weak or mixed curves; inactive = no such curve, though single readings can be large; an effect the other way counts as inactive or inconclusive.
Columns and labels:
[1] = qHTS assay to identify small molecule antagonists of the glucocorticoid receptor (GR) signaling pathway - cell viability counter screen (AID 720693); also: nearly all actives have a fitted effect of over 55% in size
[2] = qHTS assay for identifying genotoxic compounds that show differential cytotoxicity against isogenic chicken DT40 cell lines with known DNA damage response pathways - wild type cell line (AID 743012); also: nearly all actives have a fitted effect of over 60% in size
Summary of the method: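 Cells (DT40 wild type, 300/well) are treated with DMSO-dissolved compounds after a ~0.5 h pre-incubation and kept 40 h at 37 C/5% CO2. Viability is then measured by CellTiter-Glo luminescence following 30 min at room temperature.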

[3] = qHTS assay for identifying genotoxic compounds that show differential cytotoxicity against isogenic chicken DT40 cell lines with known DNA damage response pathways - Rev3 mutant cell line (AID 743014); also: nearly all actives have a fitted effect of over 55% in size; also: potency is read from the fitted curve at half-maximal effect
[4] = qHTS assay for identifying genotoxic compounds that show differential cytotoxicity against isogenic chicken DT40 cell lines with known DNA damage response pathways - Rad54/Ku70 mutant cell line (AID 743015); also: nearly all actives have a fitted effect of over 60% in size
[5] = qHTS assay to identify small molecule antagonists of the androgen receptor (AR) signaling pathway - cell viability counter screen (AID 743033; also: nearly all actives have a fitted effect of over 45% in size)
[6] = qHTS assay to identify small molecule antagonists of the androgen receptor (AR) signaling pathway using the MDA cell line - cell viability counter screen (AID 743041; also: nearly all actives have a fitted effect of over 45% in size)
Summary of the method: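 Same-well cytotoxicity was assessed by CellTiter-Fluor in MDA-kb2 AR-luc cells after 16 h of compound treatment under R1881 agonism.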

[7] = qHTS assay to identify small molecule antagonists of the thyroid receptor (TR) signaling pathway - cell viability counter screen (AID 743064); also: nearly all actives have a fitted effect of over 50% in size
Summary of the method: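 In-well cytotoxicity read by CellTiter-Fluor (30 min, 37 C) following 23.5 h exposure of GH3 cells bearing a TRE-luciferase sensor. Compounds were added alongside 1 nM (final) T3 to drive TR transactivation.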

[8] = qHTS assay to identify small molecule antagonists of the thyroid receptor (TR) signaling pathway (AID 743065); also: series mostly up to about 70 µM; nearly all actives have a fitted effect of over 55% in size
Summary of the method: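 GH3.TRE-Luc rat pituitary cells (two TREs driving luciferase) were dosed with compound, then stimulated with 1 nM T3 (final) for 23.5 h at 37 C. ONE-Glo luminescence was the read-out, with CellTiter-Fluor fluorescence as the cytotoxicity counter-screen.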

[9] = tested on: thyroid hormone receptor (rat, GH3 cells); assay: qHTS assay to identify small molecule agonists of the thyroid receptor (TR) signaling pathway (AID 743066; calls by dose curve)
[10] = biological target: Estrogen receptor (Homo sapiens) (UniProt P03372); assay: qHTS assay to identify small molecule antagonists of the estrogen receptor alpha (ER-alpha) signaling pathway (AID 743069; active = well fitted curve in the direction sought with a large enough effect in the signal ratio in the repeat runs, not every such curve was filed as active; inconclusive = weak or mixed curves, or effect the other way; inactive = no such curve, though single readings can be large or run the other way; the % refers to the signal ratio)
Summary of the method: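 Reporter cells (ER-alpha-bla, HEK293 background) are conditioned overnight in stripped-serum medium (2% charcoal-stripped FBS). Compound and 17beta-estradiol exposure runs 18 hr at 37C, 5% CO2.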

[11] = qHTS assay to identify small molecule antagonists of the estrogen receptor alpha (ER-alpha) signaling pathway - cell viability counter screen (AID 743074; calls by dose curve;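 also: HEK293 cells carrying ER-alpha-UAS-bla reporter stimulated with 17beta-estradiol; nearly all actives have a fitted effect of over 45% in size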)
[12] = biological target: Estrogen receptor (Homo sapiens) (UniProt P03372); assay: qHTS assay to identify small molecule agonists of the estrogen receptor alpha (ER-alpha) signaling pathway (AID 743075; calls by dose curve;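 also: HEK293 GripTite cells with ER-alpha and UAS-driven beta-lactamase reporter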; also: potency is read from the fitted curve at half-maximal effect)
[13] = biological target: Estrogen receptor (Homo sapiens) (UniProt P03372); assay: qHTS assay to identify small molecule agonists of the estrogen receptor alpha (ER-alpha) signaling pathway using the BG1 cell line (AID 743079); also: nearly all actives have a fitted effect of over 20% in size; also: potency is read from the fitted curve at half-maximal effect
[14] = qHTS assay to identify small molecule antagonists of the estrogen receptor alpha (ER-alpha) signaling pathway using the BG1 cell line (AID 743080; calls by dose curve;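 also: BG1 cells stimulated with 17beta-estradiol alongside compound; series mostly up to about 70 µM; nearly all actives have a fitted effect of over 25% in size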)
Summary of the method: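 Luminescence from a 4×ERE-luciferase reporter in BG1-Luc-4E2 cells served as read-out. Cells, pre-cultured 5 days in stripped-serum phenol-red-free medium, were exposed to compound with 17beta-estradiol co-stimulation for 21.5 h at 37 C.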

[15] = qHTS assay to identify small molecule antagonists of the estrogen receptor alpha (ER-alpha) signaling pathway using the BG1 cell line - cell viability counter screen (AID 743081);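 also: compound given together with 17beta-estradiol as the ER stimulus; series mostly up to about 70 µM; nearly all actives have a fitted effect of over 45% in size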
[16] = biological target: Aromatase (Homo sapiens) (UniProt P11511); assay: qHTS assay to identify aromatase inhibitors (AID 743083); also: series mostly up to about 70 µM; nearly all actives have a fitted effect of over 55% in size
[17] = biological target: Androgen receptor (Homo sapiens) (UniProt P10275); assay: qHTS assay to identify small molecule antagonists of the androgen receptor (AR) signaling pathway (AID 743035; active = well fitted inhibition curve with a large enough effect in the signal ratio in the repeat runs, not every such curve was filed as active; inconclusive = weak or mixed curves, or effect the other way; inactive = no such curve, though single readings can be large or run the other way; the % refers to the signal ratio)
Summary of the method: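 Antagonism is scored as loss of R1881-driven beta-lactamase reporter expression in HEK293 cells carrying the reporter under a UAS element, after 16 h co-treatment at 37C and a 2 h room-temperature FRET substrate read.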

[18] = biological target: Androgen receptor (Homo sapiens) (UniProt P10275); assay: qHTS assay to identify small molecule agonists of the androgen receptor (AR) signaling pathway (AID 743036; active = well fitted activation curve with a large enough effect in the signal ratio in the repeat runs, with a control signal flat, not every such curve was filed as active; inconclusive = weak or mixed curves, or effect the other way; inactive = no such curve, though single readings can be large or run the other way; the % refers to the signal ratio)
Summary of the method: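 Activation was read as beta-lactamase FRET signal from LiveBLAzer B/G substrate, added for 2 h at room temperature. Before that, GeneBLAzer AR-UAS-bla GripTite (HEK293) cells had 16 h compound exposure at 37C.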

[19] = biological target: Androgen receptor (Homo sapiens) (UniProt P10275); assay: qHTS assay to identify small molecule agonists of the androgen receptor (AR) signaling pathway using the MDA cell line (AID 743040; also: nearly all actives have a fitted effect of over 20% in size)
Summary of the method: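 Human breast carcinoma MDA-kb2 reporter cells (MMTV-luc, AR/GR elements) were treated for 16 h at 37C in 0% CO2 following a 5 h settling period. Signal was quantified by ONE-Glo luminescence.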

[20] = biological target: Androgen receptor (Homo sapiens) (UniProt P10275); assay: qHTS assay to identify small molecule antagonists of the androgen receptor (AR) signaling pathway using the MDA cell line (AID 743042; also: nearly all actives have a fitted effect of over 55% in size)
Summary of the method: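 MDA-kb2 breast carcinoma cells carrying MMTV-luciferase (AR/GR responsive) were co-treated with compounds and the agonist R1881 for 16 h at 37C. Inhibition read as ONE-Glo luminescence; CellTiter-Fluor fluorescence measured in parallel for cytotoxicity.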

Measured: Potency

Sequence of Estrogen receptor (Homo sapiens) (P03372 whole entry, looked up): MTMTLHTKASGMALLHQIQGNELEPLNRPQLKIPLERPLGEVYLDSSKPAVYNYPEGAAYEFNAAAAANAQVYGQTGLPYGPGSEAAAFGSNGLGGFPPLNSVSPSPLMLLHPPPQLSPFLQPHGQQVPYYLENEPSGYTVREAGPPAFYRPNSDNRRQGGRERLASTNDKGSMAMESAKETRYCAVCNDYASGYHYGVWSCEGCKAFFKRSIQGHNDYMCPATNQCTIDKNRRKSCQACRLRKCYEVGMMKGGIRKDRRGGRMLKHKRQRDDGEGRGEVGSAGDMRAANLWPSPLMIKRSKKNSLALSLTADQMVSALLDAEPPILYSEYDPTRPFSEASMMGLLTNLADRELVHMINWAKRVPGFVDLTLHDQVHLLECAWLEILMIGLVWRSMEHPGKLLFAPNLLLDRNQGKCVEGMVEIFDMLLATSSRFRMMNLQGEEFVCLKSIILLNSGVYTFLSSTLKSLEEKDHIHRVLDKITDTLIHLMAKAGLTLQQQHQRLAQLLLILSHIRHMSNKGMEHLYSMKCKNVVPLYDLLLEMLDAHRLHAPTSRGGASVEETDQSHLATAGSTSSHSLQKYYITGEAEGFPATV
Sequence of Aromatase (Homo sapiens) (P11511 whole entry, looked up): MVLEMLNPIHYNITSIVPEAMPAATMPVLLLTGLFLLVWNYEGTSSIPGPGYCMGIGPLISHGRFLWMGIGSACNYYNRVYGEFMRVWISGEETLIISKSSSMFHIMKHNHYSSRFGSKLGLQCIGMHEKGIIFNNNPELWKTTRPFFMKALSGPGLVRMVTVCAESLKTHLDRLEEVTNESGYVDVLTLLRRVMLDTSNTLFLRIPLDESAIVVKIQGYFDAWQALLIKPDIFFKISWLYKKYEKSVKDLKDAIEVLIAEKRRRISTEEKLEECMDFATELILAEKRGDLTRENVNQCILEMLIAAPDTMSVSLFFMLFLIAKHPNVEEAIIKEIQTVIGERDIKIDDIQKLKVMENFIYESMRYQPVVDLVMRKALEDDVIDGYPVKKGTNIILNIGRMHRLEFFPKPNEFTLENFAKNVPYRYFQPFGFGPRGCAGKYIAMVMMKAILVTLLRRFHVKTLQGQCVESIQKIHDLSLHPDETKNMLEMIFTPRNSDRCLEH
Sequence of Androgen receptor (Homo sapiens) (P10275 whole entry, looked up): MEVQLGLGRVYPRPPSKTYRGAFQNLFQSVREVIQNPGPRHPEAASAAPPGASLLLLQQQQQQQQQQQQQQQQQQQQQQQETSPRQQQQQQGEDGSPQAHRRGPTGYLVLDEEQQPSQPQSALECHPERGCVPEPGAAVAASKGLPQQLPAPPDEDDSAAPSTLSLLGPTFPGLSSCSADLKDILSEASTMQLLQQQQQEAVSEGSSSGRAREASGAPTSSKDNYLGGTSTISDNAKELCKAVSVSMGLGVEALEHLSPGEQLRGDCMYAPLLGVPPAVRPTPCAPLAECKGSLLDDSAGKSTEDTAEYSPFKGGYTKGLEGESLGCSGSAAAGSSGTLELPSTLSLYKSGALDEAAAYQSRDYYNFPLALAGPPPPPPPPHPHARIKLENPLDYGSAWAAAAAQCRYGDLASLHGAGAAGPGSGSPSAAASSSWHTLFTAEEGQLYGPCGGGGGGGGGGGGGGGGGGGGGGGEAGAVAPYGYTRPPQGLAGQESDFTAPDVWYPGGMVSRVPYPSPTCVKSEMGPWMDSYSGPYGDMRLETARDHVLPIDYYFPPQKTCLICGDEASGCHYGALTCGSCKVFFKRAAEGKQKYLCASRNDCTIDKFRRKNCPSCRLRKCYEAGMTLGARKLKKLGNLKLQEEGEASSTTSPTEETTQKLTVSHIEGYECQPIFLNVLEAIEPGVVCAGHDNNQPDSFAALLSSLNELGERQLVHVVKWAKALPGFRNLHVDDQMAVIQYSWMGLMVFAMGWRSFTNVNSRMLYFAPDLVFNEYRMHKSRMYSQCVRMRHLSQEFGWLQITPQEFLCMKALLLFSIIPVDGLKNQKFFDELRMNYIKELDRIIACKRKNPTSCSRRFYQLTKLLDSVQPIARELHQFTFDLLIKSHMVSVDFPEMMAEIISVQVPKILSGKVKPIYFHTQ

O=c1[nH]c2ccccc2c(=O)o1
not listed: [17] | [18] | [19] | [20]
inactive: all other assays above

O=c1ccc(=O)[nH][nH]1
not listed: [10] | [12] | [13] | [14]
inactive: all other assays above

CCC[CH2][Sn]([Cl])([Cl])[Cl]
not listed: [17] | [18] | [19] | [20]
inactive: all other assays above

ClCc1cccnc1
not listed: [17] | [18] | [19] | [20]
inactive: all other assays above

O=[N+]([O-])c1ccccc1
not listed: [17] | [18] | [19] | [20]
inactive: all other assays above

CC(C#N)CCC#N (stereo unspecified)
not listed: [17] | [18] | [19] | [20]
inactive: all other assays above

Cc1ccc(N)cc1Cl
not listed: [17] | [18] | [19] | [20]
inactive: all other assays above

O=S(=O)(c1ccc(O)cc1)c1ccc(O)cc1
active: [12] 15.6 µM [inconclusive] and 24.5 µM [inconclusive] | [13] 3.88 µM and 1.93 µM
not listed: [17] | [18] | [19] | [20]
inactive: all other assays above

CN(N=O)c1ccccc1
not listed: [17] | [18] | [19] | [20]
inactive: all other assays above

CC(Br)C(=O)O (stereo unspecified)
not listed: [10] | [17] | [18] | [19] | [20]
inactive: all other assays above

BrCCBr
18.8 µM (active) and inactive: [3]
not listed: [17] | [18] | [19] | [20]
inactive: all other assays above

Cc1cc(-c2cc(C)c(N)c(C)c2)cc(C)c1N
not listed: [17] | [18] | [19] | [20]
inactive: all other assays above

COP(N)(=O)SC (stereo unspecified)
not listed: [17] | [18] | [19] | [20]
inactive: all other assays above

O=c1n(Cl)c(=O)n(Cl)c(=O)n1Cl
not listed: [17] | [18] | [19] | [20]
inactive: all other assays above

CC(C)OC(=O)Nc1ccccc1
active: [13] 30.7 µM and 54.5 µM
not listed: [17] | [18] | [19] | [20]
inactive: all other assays above

ClCCBr
not listed: [17] | [18] | [19] | [20]
inactive: all other assays above

CCC12COCN1COC2
not listed: [17] | [18] | [19] | [20]
inactive: all other assays above

Reference: PubChem BioAssay (Tox21)
